The structures appear in SMILES notation. The panel holds about 83,000 compounds, 20% with a hit somewhere; the sample as a whole holds those more often.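 Treatment: one concentration, 48 hours, 96-well format. Scoring: percent growth, with anything below 10 considered active.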 Unmarked numbers belong to inactive results. Active and inactive are the calls of the source.

The test relates to HL-60(TB) leukemia. The test is described as follows: NCI-60 one-dose screen, 48 h (100 = growth as untreated, 0 = no growth, -100 = all killed). The settings on record: 10 µM unless noted.
As for `C=CCNC(=S)N/C=C(/C(=O)c1ccccc1)c1ccccc1`, the growth is 101%.

Take `COc1ccc2nc3cc(Cl)ccc3c(Nc3ccc(O)c(CN4CCCC4)c3)c2c1`: the growth was -51% (active).

Regarding `COCCOC(=O)C1=C(C)NC(=S)NC1c1ccc2c(c1)OCO2` (stereo not given), the growth is 92.1%.

Take `CC1(C)N=C(N)N=C(N)N1c1ccc(CCc2ccccc2)c(Cl)c1`: the growth was 2.09% (active).

As to `COc1ccc(/C=C/C(=O)c2cc3c(N)c(C(=O)Nc4ccccc4C)sc3nc2C)cc1`, the growth was 10.7%.

Regarding `Cc1nn(-c2ccccc2)c(N)c1N=C1NC(=O)/C(=C/c2ccc(Cl)cc2)S1`, the growth is 74.3%.

Take `O=C(N/N=C/c1c(Cl)cccc1Cl)c1cccc(Nc2ccnc(C(F)(F)F)c2)c1`: the growth is 98.3%.

In the case of `C=CN(C(=O)N1CCN(c2cc3c(cc2F)c(=O)c(C(=O)O)cn3C2CC2)CC1)c1nc(-c2ccccc2)cs1`, the growth was 58.1%.

In the case of `O=C1c2cc3c(cc2-c2c1c1ccc(Cl)cc1c(=O)n2C[C@H](O)CO)OCO3`, the growth is -14.9% (active).

As to `N#CC(=C1SCS1)[N+](=O)[O-]`, the growth was -4.02% (active).

`COc1cccc(/C=N\NC(=O)c2ccncc2)c1O`: the growth was 9.43% (active).

On to `CC(=O)C1N=NCC1c1ccccc1` (stereo not given), for which the growth is 96.8%.

As for `CN1CCN(c2ccc(-c3cnc4c(-c5csc6ccccc56)cnn4c3)cc2)CC1`, the growth was 9.53% (active).

For the molecule `CNC(=O)N/N=C/c1ccc([N+](=O)[O-])o1`, the growth is 66.4%.

`Cn1cc(-c2csc(-c3cn(CCN)c4ccccc34)n2)c2cccnc21`: the growth was 26.5%.

For the molecule `CCOC(=O)Cc1cnn(C)c1NC(=O)c1ccc(Cl)cc1NC(C)=O`, the growth was 102%.

On to `CCCC(CC)(C(=O)Nc1ccc2nc(C)cc(N)c2c1)C(=O)Nc1ccc2nc(C)cc(N)c2c1`, for which the growth was 100%.

`Cc1ncc(C#N)c(N)n1`: the growth is 109%.

As to `COc1cc(OC)c(NC(=O)c2cc3ccccc3cc2O)cc1Cl`, the growth was 22%.

For `CC(=O)Oc1ccc(Nc2c3ccccc3nc3ccccc23)cc1`, the growth was -5.02% (active).

As to `O=C(O/C(=C/c1ccccc1)C(F)(F)F)c1ccccc1`, the growth was 32.3%.

Consider `Cc1nn(-c2cccc(Cl)c2)c(C)c1N=Nc1ccc(Br)cc1`, for which the growth was 77.9%.

As to `O=Nc1c(-c2cccc([N+](=O)[O-])c2)nc2ncccn12`, the growth was 0.307% (active).

As for `CCOC(=O)c1cc(C(=O)c2ccc(Br)cc2)n2cc(C)cc(C)c12`, the growth is 103%.

`CCCCc1ccc(Nc2nnc(SCC(=O)NC(=O)NCC)s2)cc1`: the growth was 95.2%.

Take `CC[C@H](Nc1ncnc(N)c1C(N)=O)c1nc2cccc(NCc3ccc(C(=O)NO)cc3)c2c(=O)n1-c1ccccc1`: the growth was 126%.

As to `Nc1n[nH]c2cc(F)c([C@@H]3Nc4c(F)cc5[nH]ncc5c4[C@H]4C5CCC(C5)[C@@H]34)cc12` (stereo not given in full), the growth was -30.1% (active).

As to `O=C(NCc1ccc(F)cc1)C1CN(c2ccc(Cl)cc2)N(c2ccc(Cl)cc2)C1=O` (stereo not given), the growth is 43.6%.

In the case of `NC(=S)N/N=C/c1cn(-c2ccccc2)nc1-c1cc2ccccc2oc1=O`, the growth was 20.4%.

Take `NCCCNc1nc2ccccc2c2c(=O)c3cc(F)ccc3sc12`: the growth was -28.1% (active).

Consider `Cc1ccc(NC(=O)c2sc3nc4c(cc3c2N)C(=O)CCC4)cc1`, for which the growth was 110%.

Turning to `COC(=O)[C@]12CC[C@@H](C)[C@H](C)[C@@H]1C1=CC[C@@H]3[C@@]4(C)C(C=O)=C[C@@](C)(COS(C)(=O)=O)[C@@H]4C(=O)C[C@@]3(C)[C@]1(C)CC2`, the growth was 31.5%.

For the molecule `O=C(CSc1nc2ccccc2c(=O)n1-c1ccccc1)Nc1ccc(C(=O)/C=C/c2ccc(Cl)cc2)cc1`, the growth was 99%.

On to `CCN1CCN(c2nc3ccccc3c3c(=O)c4ccccc4sc23)CC1`, for which the growth is 76.4%.

For `Nc1nc2cc(O)ccc2n2cc3c(F)cccc3c12`, the growth was 21.7%.

Consider `Cc1cc2ccccc2cn1`, for which the growth is 91.6%.

For `CCOC(=O)Sc1ncnc2nc[nH]c12`, the growth was 2.99% (active).

As to `CC(=O)c1ccc(NS(=O)(=O)c2cccc(C(=O)Nc3ccc(Br)cc3)c2)cc1`, the growth was 47.3% [25 µM].

Turning to `CCOc1ccc(Br)cc1/C=N\N=C\c1cc(Br)ccc1OCC`, the growth was 73.2%.

Consider `O=S(=O)(Nc1cc(F)cc(Cl)c1)c1ccc(-c2cnc(C3CC3)o2)cc1`, for which the growth is 7.71% (active).

For the origin of these results see PubChem BioAssay (NCI).
